# Source: PubChem BioAssay (several laboratories)
# RecA splice inh: blocks M. tuberculosis RecA intein splicing | P9WHJ3 | cell-free RecA intein splicing, fluorescence | inhibition, % (no concentration beside the values) | 0.75% of 290,000 active; in the data active = inhibition above about 30%;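 note: 0% = vehicle wells and 100% = reference inhibitor control wells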
# Target sequence (P9WHJ3 whole entry, looked up, canonical isoform): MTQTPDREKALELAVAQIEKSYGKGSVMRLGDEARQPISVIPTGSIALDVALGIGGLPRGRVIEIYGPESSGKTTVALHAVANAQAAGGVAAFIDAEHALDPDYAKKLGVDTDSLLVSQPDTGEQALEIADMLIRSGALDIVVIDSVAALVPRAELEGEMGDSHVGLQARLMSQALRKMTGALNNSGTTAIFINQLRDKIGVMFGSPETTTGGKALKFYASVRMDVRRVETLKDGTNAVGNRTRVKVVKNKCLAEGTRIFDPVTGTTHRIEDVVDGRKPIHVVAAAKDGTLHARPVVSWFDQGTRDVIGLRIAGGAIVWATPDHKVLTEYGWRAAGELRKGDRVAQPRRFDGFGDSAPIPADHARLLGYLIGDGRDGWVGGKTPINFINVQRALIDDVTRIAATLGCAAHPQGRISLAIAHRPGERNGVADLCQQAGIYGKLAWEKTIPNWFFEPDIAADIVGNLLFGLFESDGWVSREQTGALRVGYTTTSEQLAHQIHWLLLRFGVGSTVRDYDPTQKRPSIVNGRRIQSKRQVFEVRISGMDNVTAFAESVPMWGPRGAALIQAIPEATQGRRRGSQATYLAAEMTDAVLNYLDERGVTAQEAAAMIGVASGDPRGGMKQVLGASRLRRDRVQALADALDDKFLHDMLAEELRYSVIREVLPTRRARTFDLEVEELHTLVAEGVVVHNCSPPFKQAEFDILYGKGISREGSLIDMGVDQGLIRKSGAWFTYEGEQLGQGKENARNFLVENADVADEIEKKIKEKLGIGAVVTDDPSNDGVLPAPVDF
# Mtb UGM inh: inhibitors of M. tuberculosis UDP-galactopyranose mutase. P9WIQ1. purified UGM, fluorescence polarization probe displacement. inhibition, % at 10 µM. 0.06% of 320,000 active. AID 504406; in the data active = inhibition above about 10%, passing the limit was not always enough
# Rv3671c inh: Rv3671c (M. tuberculosis) protease inhibition; P9WHR9; inhibition, % at 5.96 µM; 0.048% of 320,000 active; AID 2606;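 note: extracellular domain of Rv3671c used as enzyme; 0% = enzyme with DMSO and 100% = no enzyme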
# BH1578 lux ind: quorum light induction in luxS cqsA deficient V. cholerae; 0.16% of 350,000 active; V. cholerae BH1578 lux reporter, luminescence, 6 h; activation, % at 18.7 µM; AID 588436; in the data active = activation mostly above about 9.7%, no sharp cut-off
# GDH-TPI inh: GDH-TPI coupled enzyme inhibition counter-screen; inhibition, % at 4.8 µM; GDH-TPI coupled enzyme counterscreen, NADH absorbance; 1.2% of 360,000 active; in the data active = inhibition above about 30%;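 note: 0% = DMSO wells and 100% = wells lacking the enzyme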
# Mtb FBA inh: inhibitors of M. tuberculosis fructose-bisphosphate aldolase; purified M. tuberculosis FBA, fluorescence read-out; inhibition, % at 1 µM; P9WQA3; 2.3% of 360,000 active; in the data active = inhibition above about 27%;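 note: 0% = vehicle and 100% = reference inhibitor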
# Rv3671c confirm: Rv3671c protease inhibition, confirmation; shares compounds with Rv3671c inh; inhibition, % at 5.96 µM; 40% of 140 active; AID 2761
# DNA intercalat: DNA intercalation detected by acridine orange polarization counter-screen; acridine orange-DNA binding, fluorescence polarization; 60% of 35 active; AC50, µM; shares compounds with Mtb UGM inh;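 active = fitted AC50 no greater than ten times the top concentration tested, cut at about 17 µM in these data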
# The depositor's hits bear a star; i = inactive; . = no result shown. Most compounds without a hit are left out; they make up all but 4.1% or so of the library. Cut-off read from the data, not from the text of the source, unless noted: active = inhibition above about 38%; inactive = the rest.
SMILES,RecA splice inh,Mtb UGM inh,Rv3671c inh,BH1578 lux ind,GDH-TPI inh,Mtb FBA inh,Rv3671c confirm,others
CCOC(=O)C1=C(COC(=O)c2cccnc2Cl)NC(=O)NC1C (configuration not stated),-0.5,-2.9,6.4,-1.4,5.0,1.2,.,
CC(=O)c1sc2ccccc2c1OC(=O)c1ccco1,11.7,-0.2,60.9*,i,1.4,1.3,56.1*,
CN(c1ccc(C(=O)Nc2ccc3c(c2)n(C)c(=O)n3C)cc1)S(C)(=O)=O,0.3,0.5,2.1,1.1,11.0,3.8,.,
CC1CCN(S(=O)(=O)c2ccc3[nH]c(=O)c(=O)[nH]c3c2)CC1,1.4,-3.9,61.5*,-1.0,20.1,7.4,-3.2,
Cc1[nH]c2ccccc2c1CC#N,-1.4,-0.1,9.8,-0.2,2.3,0.5,.,
COc1cccc(CNC(=O)c2ccc(NC(=O)C3=CSCCO3)cc2)c1,1.0,-2.5,60.8*,i,7.8,2.4,-5.9,
COc1cccc(C(NC(C)=O)c2nc(-c3ccc(F)cc3OC)cs2)c1 (configuration not stated),.,.,.,-0.3,-2.2,1.1,.,
Cc1cc(C)n2nc(SCC(=O)N/N=C/c3ccccn3)nc2n1,2.1,1.2,76.3*,-0.4,0.0,-4.0,-5.8,
CCOc1cc(/C=C2/C(=O)N(c3ccccc3)N=C2C)ccc1OC(=O)c1cccs1,-11.1,2.3,-174.8,0.1,8.4,-2.4,.,
CC(C)Cn1c(=O)c2ccccc2n2c(CCC(=O)NC3CCN(Cc4ccccc4)CC3)nnc12,-6.0,0.4,-12.8,-2.0,3.5,3.6,.,
C(=N\Nc1nc2ccccc2[nH]1)/c1c[nH]c2ccccc12,22.0,3.2,41.2*,-0.4,19.4,0.4,91.8*,
O=C(N/N=C/c1cc(Br)c(O)c(Br)c1O)c1ccc2c(c1)OCCO2,19.2,1.7,41.7*,-0.2,31.4*,18.6,21.1,
Cc1cccc2c(=O)oc(-c3ccccc3Cl)nc12,0.3,0.8,50.7*,-0.7,1.7,-0.4,71.9*,
N#Cc1ccccc1NC(=O)CN(Cc1ccccc1)Cc1ccccc1,11.1,2.6,-3.4,-0.3,8.2,2.3,.,
Cn1c(/C(C#N)=C/c2ccc(-c3ccc(S(N)(=O)=O)cc3)o2)nc2ccccc21,.,7.4,46.9*,-0.4,40.0*,-5.0,-3.7,
CC(C)Oc1ccc(CCC(=O)N/N=C/c2ccc3c(c2)OCO3)cc1,-0.4,3.1,38.4*,i,-0.4,1.5,-0.1,
CC(=O)Nc1ccc(NC2=C(Cl)C(=O)c3ccccc3C2=O)cc1,7.4,.,.,.,.,.,.,
Cc1cc(N)ccc1-n1c(C)ccc1C,1.5,2.0,83.3*,-0.1,-1.7,2.8,1.0,
Cc1ccc(Cl)cc1N1CCN(C(=O)C2CCN(S(C)(=O)=O)CC2)CC1,-1.1,5.8,-11.2,-0.8,3.5,4.7,.,DNA intercalat=>35
COc1ccccc1NC(=O)C1CCCN1C(=O)NC1CCCCC1 (configuration not stated),.,-0.2,1.4,i,-5.2,-5.6,.,
CC(=O)c1c(OC(=O)c2ccco2)c2ccccc2n1C,10.8,-1.4,74.3*,i,10.6,-0.1,76.6*,
CC(C)(C)C1(C)OC(=O)C(=Cc2ccc(OCC(=O)Nc3ccccc3)cc2)C(=O)O1 (configuration not stated),1.2,1.1,2.1,-0.2,15.2,1.2,.,DNA intercalat=>35
Cc1nc2ccccn2c(=O)c1NC(=O)c1ccco1,.,.,.,-0.7,16.4,-4.1,.,
C(=N\Nc1nc2ccccc2[nH]1)/c1cccc2cccnc12,3.7,-1.0,38.4*,-0.6,18.4,-0.9,26.9,
O=C(CCc1ccc(O)c(O)c1)N/N=C/c1ccc2c(c1)OCO2,-6.6,4.8,4.2,1.7,1.8,3.6,.,
SMILES,RecA splice inh,Mtb UGM inh,Rv3671c inh,BH1578 lux ind,GDH-TPI inh,Mtb FBA inh,Rv3671c confirm,others
CCNc1cc(O)ccc1C,.,3.8,63.2*,-0.3,6.2,2.0,10.7,
CC(=O)Nc1ccc(-c2cn3ccsc3n2)cc1,-1.1,1.5,-7.2,i,1.9,-1.6,.,DNA intercalat=>35
O=C1CCN2C=Nc3cccc4ccc1c2c34,-406.6,39.1*,-11.4,i,10.7,-8.1,.,DNA intercalat=12.7*
O=[N+]([O-])c1cc(/C=N/Nc2nc3ccccc3[nH]2)c(O)cc1O,40.2*,0.2,60.1*,.,.,.,28.8,
O=C(CSCc1ccccc1Cl)NCCSc1ccccn1,1.3,0.2,-1.3,-0.2,-12.5,2.6,.,
Cc1nn(C)c(C)c1N1C(=O)c2cccc3c(N)ccc(c23)C1=O,.,67.9*,11.2,i,18.7,-16.4,.,DNA intercalat=6.1*
COc1cccc(CC(=O)Nc2ccc3c(c2)c(=O)n(C)n3-c2ccc(C(C)(C)C)cc2)c1,.,.,.,-5.0,5.6,6.3,.,
COc1ccc(CC(=O)NNC(=S)NC(=O)c2cc(OC)c(OC)c(OC)c2)cc1,.,.,.,-0.1,14.2,-0.3,.,
O=C(O)C1C(c2ccccc2)=C1c1ccc(Br)cc1 (configuration not stated),.,.,.,2.9,19.1,4.3,.,
COc1ccc(-c2cc(C(F)(F)F)nc(S(=O)(=O)CCC(=O)N3CCOCC3)n2)cc1,5.6,-1.5,59.7*,-0.2,9.6,-0.1,-6.8,
Cc1cc2c(N)cccc2nn1,59.9*,-0.9,54.7*,i,14.7,-6.4,-1.1,
C#CC1(NC(=S)Nc2cccc(OC)c2)CCCCC1,.,.,.,-3.1,-10.2,2.3,.,
CCN(C(=O)c1cc(Cl)ccc1OC)c1ccccc1C,-1.3,-0.2,-1.1,-4.0,4.2,-2.1,.,
O=C1Cc2ccccc2C(=O)N1c1ccccc1,0.8,-2.1,2.5,-0.7,-5.0,-3.9,.,
O=S1(=O)CC(N2CCN(c3ccccn3)CC2)CN1Cc1ccccc1 (configuration not stated),.,.,.,.,.,3.8,.,
O=C(Nc1nccs1)c1cc2cc(Cl)ccc2oc1=O,-5.5,2.0,-1.4,i,23.4,2.3,.,
CC(C)NC(=O)COC(=O)c1ccc(Cl)c(S(N)(=O)=O)c1,-1.0,-1.4,-9.6,i,4.4,1.4,.,
C=CCn1c(-c2cccc(OC)c2)n[nH]c1=S,0.0,1.0,-14.8,-0.4,0.0,0.8,.,
CC(C)Oc1cccc(C(=O)Nc2nnc([C@H]3C[C@H](O)[C@@H](CO)O3)s2)c1,.,.,.,-0.3,9.3,0.9,.,
COc1ccc(-c2cc(C(F)(F)F)n3nc(C(=O)O)nc3n2)cc1,.,0.9,9.2,-2.5,28.3,23.3,.,
O=c1[nH]nc(CNc2ccc(O)cc2)c2ccccc12,20.0,-0.3,40.4*,-4.8,3.7,-0.9,-7.3,
Cn1ncc([N+](=O)[O-])c1C(=O)N1CCCCCC1,-6.4,.,.,i,11.9,4.7,.,
C[n+]1c(-c2ccccc2)c2cc(N)ccc2c2ccc(N)cc21,2.2,-1.4,74.2*,0.3,21.2,-6.6,90.4*,
